Screens deposited in PubChem BioAssay by National Center for Advancing Translational Sciences (NCATS).
An excerpt weighted towards active compounds, which were near 2.8% of everything screened.
HEK293 viab: GF-AFC viability counterscreen for inhibitors of alpha-synuclein gene (SNCA) expression. HEK-293-SNCA-luc viability, GF-AFC fluorescence, 24 h. Potency, µM (series often up to 57.1 µM), without a hit: top-dose activity change, negative = cytotoxicity, actives largely listed as cytotoxic. 0.12% of 150,000 active;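 also: potency is read from the fitted curve at half-maximal effect; 0% = DMSO-treated cells and -100% = medium-only wells without cells; nearly all actives have a fitted effect of over 30% in size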
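HEK-293-SNCA-luc cells (1500/well) plated 24 h, then exposed 24 h to a dilution series; GF-AFC added 30 min at 37C, fluorescence 405/540 nm; normalised to medium-only and DMSO wells, Hill fit.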
IP6K1 inhibitor: Primary qHTS assay for small molecule inhibitors of Inositol hexaphosphate kinase 1 (IP6K1); Inositol hexakisphosphate kinase 1 (Homo sapiens), Q92551; 0.81% of 140,000 active; IP6K1 kinase, ADP-Glo luminescence, 2 h; stronger effect = lower value; AID 1645851, 2021; activity change, % (series mostly up to about 58 µM); in the data active = activity change below about -25%; also: % is scaled to controls: 0 for no effect and ±100 for the full control effect
Target sequence (Q92551 whole entry, looked up): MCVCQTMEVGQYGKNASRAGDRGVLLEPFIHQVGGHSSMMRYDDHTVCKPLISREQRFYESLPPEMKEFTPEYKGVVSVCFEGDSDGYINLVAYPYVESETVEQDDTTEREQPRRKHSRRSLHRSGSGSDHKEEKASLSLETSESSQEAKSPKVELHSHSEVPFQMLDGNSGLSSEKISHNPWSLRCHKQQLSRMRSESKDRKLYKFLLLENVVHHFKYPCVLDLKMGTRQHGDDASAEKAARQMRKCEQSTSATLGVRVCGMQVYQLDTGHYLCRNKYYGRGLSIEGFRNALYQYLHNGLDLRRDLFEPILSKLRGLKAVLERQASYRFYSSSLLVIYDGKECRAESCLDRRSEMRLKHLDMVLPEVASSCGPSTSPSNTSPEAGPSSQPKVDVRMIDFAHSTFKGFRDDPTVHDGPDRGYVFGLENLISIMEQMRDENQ
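ADP-Glo luminescence measures ADP made by human IP6K1 during a 2 h RT reaction with ATP/IP6 (mix at 1.3 mM/130 uM); top library doses 57.5 and 19.1 uM final.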
KDM5B inhibitor: Primary screen for KDM5B Histone Demethylases FDH-coupled qHTS; KDM5B demethylase, FDH-coupled NADH fluorescence (FDH is formaldehyde dehydrogenase); Potency, µM (titrated, usually from 57.7 µM), most hits filed as inhibitors; 2.6% of 220,000 active; AID 1347165, 2019; also: potency is read from the fitted curve at half-maximal effect; 0% is about no effect; nearly all actives have a fitted effect of over 70% in size
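Inhibition is measured as reduced NADH fluorescence generation from FDH coupling to formaldehyde release. Truncated KDM5BΔAP at 200 nM final acts on H3K4me3 peptide (12.5 µM in substrate mix) in pH 7.5 HEPES buffer with Tween-20, 30 min, room temperature.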
SNCA expr inhib: Primary qHTS assay for inhibitors of alpha-synuclein gene (SNCA) expression. HEK-293 SNCA-luciferase knock-in, luminescence, 24 h. Potency, µM (titrated, usually from 57.2 µM), without a hit: at the highest dose activity change, negative = inhibition, most hits filed as inhibitors. 0.17% of 140,000 active;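 also: potency is read from the fitted curve at half-maximal effect; plate controls were DMSO cells for no effect and cell-free wells for full effect; nearly all actives have a fitted effect of over 45% in size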
Active calls of the source: *; i = inactive; ? = inconclusive; nt = not tested or not shown; ! = not confirmed by another sample; [ ] = dose if it differs, or a comment. Unless noted, calls follow the shape of the dose curve; as a rule, active = well fitted curve in the direction sought with a large enough effect; inconclusive = small, poorly fitted or top-dose-only effect, or another doubt; inactive = no such curve, though single readings can be large; an effect the other way counts as inactive or inconclusive.

SMILES	HEK293 viab	IP6K1 inhibitor	KDM5B inhibitor	SNCA expr inhib
COc1ccc(CC(=O)N2CCCN(c3cc(-c4ccccc4)[nH]n3)CC2)cc1	2.3%	7.6	22.4µM*	-13.2%
C/C(=N\OC(=O)c1cc(-c2ccc(C)c(C)c2)nc2ccccc12)C(C)(C)C	nt	nt	i	nt
Cc1cccc(Nc2cc(C)nc3nc(-c4ccccc4)nn23)c1	5.3%	-6.7	i	24.3%
O=C(NCCCn1cccn1)c1ccccc1OC1CCN(Cc2ccccn2)CC1	-1.3%	6.1	i	30.6%
c1cc(-c2cnn3cc(-c4ccc(N5CCNCC5)cc4)cnc23)c2cccnc2c1	23.8µM*	22.9	nt	nt
CCOc1ccccc1NC(=O)Cn1nc2c(cc1=O)CCCCC2	-6.6%	5.4	i	19.9%
Fc1ccc(Cc2nc3nccc(-c4cccs4)n3n2)cc1	-2.1%	-9.5	28.2µM*	128.5%
COCC(=O)Nc1ccc(-c2c(-c3cccc(OC)c3)nn(-c3ccccc3)c2OC(C)=O)cc1	-15.5%	15.1	28.2µM*	-12.1%
Cc1ccc(-c2cc3c(=O)n(CCNC(=O)c4ccoc4)ccn3n2)cc1C	-18.6%	-10.1	?	26.8%
Cc1ccc(C(O)Cn2ccn3nc(-c4ccc(F)cc4)cc3c2=O)cc1 (configuration not stated)	4.7%	1.6	14.1µM*	-9.7%
COc1nc2c(cc1CNC(=O)C1CCOCC1)C(=O)N(C1CCCC1)C2	0.1%	8.9	?	-21.5%
O=C(CCC[C@H]1NC[C@@H]2CC1CN(Cc1ccccc1)C2)NCCCc1ccccc1	-10.8%	11.9	7.08µM*	-6.6%
Cc1noc(C)c1-c1cc2c(cc(-c3ccccc3)n2C)c(N2CCOCC2)n1	-15.1%[87.6 µM]	-16.4	22.4µM*	-14.3%[87.6 µM]
Fc1ccc(-c2noc([C@@H]3Cc4nc[nH]c4CN3Cc3cc4ccccc4o3)n2)cc1Cl	8.3%	11.6	28.2µM*	56.2%
Fc1ccc(NC(=S)NCCC(c2ccccc2)c2ccccc2)cc1Cl	nt	nt	i	nt
c1cnc2nc(-c3ccsc3)[nH]c2c1	-17.4%[87.6 µM]	6.5	31.6µM*!	22.1%[87.6 µM]
Cc1cccc(CNc2ncncc2-c2nc(-c3ccccc3)no2)c1	3.6%	-1.2	?	5.5%
CCc1nc(Oc2cccc(F)c2)c2oc3ccccc3c2n1	-9.6%	-10.2	i	32.1%
CC1=C[C@@H](CNC(=O)CC(C)(C)C)[C@H](C(C)C)C[C@H]1CC(=O)O	8.6%[87.6 µM]	3.3	28.2µM*	5.1%[87.6 µM]
Cc1nc(CN2CC3(CCN(C)C3)c3cc(C(=O)NCCc4ccccc4)ccc32)cs1 (configuration not stated)	-1.9%	0.1	28.2µM*	23.2%
CCCN1CCN(C(=O)c2cc(NC(=O)C3CCC3)cc3nc(C)ccc23)CC1	7.4%	-1.5	22.4µM*	-1.0%
CO[C@H]1C=CC=C(C)C(=O)NC2=CC(=O)C(NCCN(C)C)=C(C[C@@H](C)C[C@H](OC)[C@@H](O)[C@@H](C)C=C(C)[C@@H]1OC(N)=O)C2=O	?	nt	nt	0.0541µM*
COC(=O)c1c(SC)nc2ccccc2c1OCc1cc(C)ccc1C	6.3%	39.6	i	?
Cc1cc(C)c(CNC(=O)c2cc(-c3ccc(F)cc3)cc3ncn(C)c23)c(=O)[nH]1	-4.4%[87.6 µM]	-0.6	?	-0.4%[87.6 µM]
COc1ccc(-c2noc([C@@H]3CCCN3C(=O)Cc3ccccc3Cl)n2)cc1OC	-17.8%	0.0	28.2µM*	-10.1%
C[C@]1(CO)[C@H]2Cc3sc(NC(=O)c4ccc(F)cc4)nc3[C@@H](CC(=O)NC3CC3)[C@]2(C)CC[C@H]1O	-7.4%	12.1	i	-0.1%
O=c1c2cc(-c3cccs3)nn2ccn1CC(O)c1ccccc1 (configuration not stated)	-1.5%	-5.5	?	115.0%
CCOC(=O)CSc1nc2sc3c(c2c(=O)n1-c1ccccc1)CC(C(C)C)OC3 (configuration not stated)	nt	nt	i	nt
COc1ccccc1-c1nc(C(=O)N(C)C)n2ccccc12	-2.5%[87.6 µM]	-14.5	112µM*	109.8%[87.6 µM]
